This is a sample that favours compounds with a hit; in the whole collection about 1.4% have one here.
GLS inhibitor: blocks human kidney-isoform glutaminase activity; O94925; GLS enzymatic activity, qHTS titration; Potency, µM (series often up to 45.5 µM), for inactives: at the highest dose activity change, negative = inhibition, usual class: inhibitors; 410,000 compounds, 0.21% hits; AID 624170; also: potency is read from the fitted curve at half-maximal effect; % is scaled to controls: 0 for no effect and ±100 for the full control effect
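hKGA in 45 mM KH2PO4 pH 8.2, 0.02% Tween-20 with pin-transferred compounds; 1 mM L-glutamine (stock) plus glutamate oxidase/HRP/Amplex Red coupling added. Fluorescence read initially and after 30 min at RT.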
mIDH1 inhibitor: blocks human mutant IDH1 R132H enzyme. IDH1-R132H enzyme, NADPH consumption, diaphorase/resazurin fluorescence. Potency, µM (series often up to 76.6 µM), for inactives: top-dose activity change, negative = inhibition, actives largely listed as inhibitors. 390,000 compounds, 0.093% hits; also: potency is read from the fitted curve at half-maximal effect; % is scaled to controls: 0 for no effect and ±100 for the full control effect; nearly all actives have a fitted effect of over 65% in size
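IDH1-R132H (0.5 ug/mL) preincubated 30 min with compound, then NADPH (0.016 mM) and alpha-KG (2 mM) added; 80 min at RT, pH 7.5. Remaining NADPH coupled via diaphorase/resazurin to fluorescence (540/590 nm); concentration-response curves normalized to no-enzyme control.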
TrxR1 substrate: rat thioredoxin reductase 1 substrate activity | 390,000 compounds, 0.01% hits | O89049 | purified TrxR1 substrate turnover, NADPH consumption readout | Potency, µM (doses to about 114 µM), for the others: at the highest dose activity change, negative = substrate turnover; also: potency is read from the fitted curve at half-maximal effect; % is scaled to controls: 0 for no effect and ±100 for the full control effect; nearly all actives have a fitted effect of over 50% in size
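Rat TrxR1, dispensed at 90 nM, was prereduced with 400 uM NADPH (final) for 5 min at ~22 deg C, then incubated with compound 15 min before 400 uM selenite. A first-read NADPH fluorescence drop versus no-compound background flagged substrates.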
TrxR1 inh: rat TrxR1 inhibition; O89049; recombinant rTrxR1, NADPH fluorescence consumption, selenite substrate; Potency, µM (titrated, usually from 114 µM), for inactives: at the top dose activity change, negative = inhibition, usual class: inhibitors; 390,000 compounds, 1% hits; AID 588453; also: potency is read from the fitted curve at half-maximal effect; % is scaled to controls: 0 for no effect and ±100 for the full control effect; nearly all actives have a fitted effect of over 65% in size
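Rat TrxR1 (90 nM in the dispensed reagent) was pre-reduced with 400 uM NADPH for 5 min at room temperature, then incubated with compound for 15 min. After 400 uM selenite was added, NADPH fluorescence (Ex 340/Em 450 nm) was followed for 8 min.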
LDHA inh: inhibitors of human lactate dehydrogenase A; activity change, % (values are at about 110 or 230 µM); AID 1347041; 480,000 compounds, 0.15% hits; purified LDHA, NADH/diaphorase-resazurin fluorescence; stronger effect = lower value; in the data active = activity change below about -30%; inconclusive = mostly about -25% to -30%;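 also: plate controls were DMSO wells for no effect and wells without enzyme for full effect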
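Resorufin fluorescence (ex540/em590), read at 0 and 20 min after diaphorase/resazurin addition, reports the NADH left after a 5 min room-temperature reaction of 2 nM human LDH5 with 0.06 mM NADH and 0.2 mM pyruvate.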
PKM2 act: increases activity of human pyruvate kinase M2 | P14618 | purified PKM2, Kinase-Glo ATP luminescence, activation; response scale: 0% is enzyme alone, no compound | Potency, µM (highest dose often 57.5 µM), without a hit: at the top dose activation, hits mostly activators | 260,000 compounds, 0.34% hits | AID 1631; also: potency is read from the fitted curve at half-maximal effect; % is scaled to controls: 0 for no effect and ±100 for the full control effect; nearly all actives have a fitted effect of over 55% in size
Target sequence (P14618 whole entry, looked up): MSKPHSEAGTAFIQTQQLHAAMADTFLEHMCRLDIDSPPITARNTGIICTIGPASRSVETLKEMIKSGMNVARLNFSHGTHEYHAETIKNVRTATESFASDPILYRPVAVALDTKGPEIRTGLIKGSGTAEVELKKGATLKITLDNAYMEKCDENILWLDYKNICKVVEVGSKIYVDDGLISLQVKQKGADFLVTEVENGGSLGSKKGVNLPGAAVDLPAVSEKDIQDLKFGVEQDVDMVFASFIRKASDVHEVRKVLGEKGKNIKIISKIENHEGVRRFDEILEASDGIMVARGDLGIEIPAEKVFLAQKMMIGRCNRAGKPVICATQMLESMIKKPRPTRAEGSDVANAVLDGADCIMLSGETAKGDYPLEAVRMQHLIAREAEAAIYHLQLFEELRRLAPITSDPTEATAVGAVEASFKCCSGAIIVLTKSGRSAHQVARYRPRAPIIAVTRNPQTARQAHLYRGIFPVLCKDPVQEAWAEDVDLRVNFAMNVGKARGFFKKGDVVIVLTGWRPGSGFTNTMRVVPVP
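ATP formation by purified human PK-M2, quantified via coupled luciferase luminescence after 1 h at room temperature with 0.1 mM ADP and 0.5 mM PEP final.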
IDH1 autofl: counter-screen for mutant IDH1 inhibitors: fluorescence interference; shares compounds with mIDH1 inhibitor; 750 tested, under 10 active; inhibition of signal, % at 51.2 µM; AID 623980; Resorufin detection reagent fluorescence interference, cell-free;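 also: 0% = wells with normal resorufin and full inhibition = wells lacking resorufin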
IDH1 WT: selectivity of mutant IDH1 inhibitors: human wild-type IDH1; shares compounds with mIDH1 inhibitor; Potency, µM (titrated, usually from 115 µM), for inactives: at the top dose activity change, negative = inhibition, hits mostly inhibitors; WT IDH1 enzyme, NADPH diaphorase/resazurin fluorescence; 750 compounds, 9% hits;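 also: potency is read from the fitted curve at half-maximal effect; 0% = full WT IDH1 enzyme control and full inhibition = no enzyme wells; nearly all actives have a fitted effect of over 55% in size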
IDH1 R132H conf: mutant IDH1 (human) inhibition, confirmed; shares compounds with mIDH1 inhibitor; IDH1 R132H enzyme, NADPH diaphorase/resazurin fluorescence; Potency, µM (top dose mostly 76.6 µM), inactives show top-dose activity change, negative = inhibition, actives largely listed as inhibitors; 750 compounds, 83% hits; also: potency is read from the fitted curve at half-maximal effect; nearly all actives have a fitted effect of over 50% in size
* hit, by the source's call; ? = inconclusive; · = not tested or not shown; [ ] = another dose, or the depositor's remark. Unless noted, calls follow the shape of the dose curve; as a rule, active = well fitted curve in the direction sought with a large enough effect; inconclusive = small, poorly fitted or top-dose-only effect, or another doubt; inactive = no such curve, though single readings can be large; an effect the other way counts as inactive or inconclusive.

SMILES | GLS inhibitor | mIDH1 inhibitor | TrxR1 substrate | TrxR1 inh | LDHA inh | PKM2 act | IDH1 autofl | IDH1 WT | IDH1 R132H conf
C=CCSC1=N/C(=C\c2cc(OCC)c(OC(C)=O)c([N+](=O)[O-])c2)C(=O)S1 | -2% | ? | -11% | -36% | -9 | -15% | 2 | ? | 25µM*
Cc1ccccc1/C=C/C(=O)c1ccc([N+](=O)[O-])o1 | 22% | ? | -10% | 3.5µM* | 15 | · | -6 | 40µM* | ?
COc1ccc(-c2coc3cc(OC(C)=O)ccc3c2=S)cc1 | 5% | 46µM* | 0%[2.29 µM] | 7%[2.29 µM] | -6 | · | -4 | 8% | ?
CC(=O)ON1C(C)(C)Cc2noc(N)c2C1(C)C | 19% | 1% | -1% | 7% | -6 | 1% | · | · | ·
Nc1ccc(Sc2ccc([N+](=O)[O-])cc2)cc1 | -1% | 5% | -2% | 20%[57.1 µM] | -2 | 1% | · | · | ·
CCCC(NC(N)=O)C(=O)N1CCN(S(=O)(=O)c2ccc(OC)cc2)CC1 (stereo not given) | · | · | · | · | 1 | · | · | · | ·
CC1(C)Oc2ccc3ccc(=O)oc3c2/C(=C/Nc2cccc(O)c2)C1=O | 0% | ? | -5%[57.1 µM] | -6%[57.1 µM] | -19 | 2% | 5 | 32% | 40µM*
O=C(NC1CCCCC1)C(c1ccc(F)cc1)N(Cc1ccco1)C(=O)Cn1nnc2ccccc21 (stereo not given) | -1% | -18% | 13% | 25% | 0 | -1% | · | · | ·
COc1cc(SC#N)ccc1N=Cc1c(C)[nH]n(-c2ccc(Cl)cc2)c1=O | -1% | ? | 1%[57.1 µM] | 14%[57.1 µM] | -4 | -11% | -1 | 1% | 45µM*
O=C1NC[C@@H](Cc2cccc3ccccc23)N(CCCCC2CCCCC2)C1=O | 0% | ? | 2% | 14% | 0 | · | 1 | -19% | 40µM*
CC[C@@H](CCC=C(C)C)C(=O)N(Cc1ccccc1)c1ccccc1 | -5% | ? | 0% | 11% | 4 | · | 0 | ? | 16µM*
NNC(=O)CN1C(c2ccc(Cl)cc2)=Nc2ccc(Br)cc2C1c1ccccc1 (stereo not given) | 0% | ? | -3% | 0% | -4 | -1% | -13 | ? | -13%
O=S1(=O)c2ccccc2N=NN1Cc1ccc(Cl)c(Cl)c1 | · | · | · | · | · | 26% | · | · | ·
CSc1ccc(NC(=O)c2ccc(F)c(F)c2)cc1 | · | · | · | · | 3 | · | · | · | ·
CCn1c(=N)n(CC(=O)c2cccc([N+](=O)[O-])c2)c2ccccc21 | 18% | 1% | -5% | 8% | -11 | -4% | · | · | ·
Cc1ccc(CSc2nnc(-c3ccc(NS(=O)(=O)c4ccccc4)cc3)o2)cc1 | 0% | -7% | -10% | -1% | -1 | 22% | · | · | ·
COc1ccc(C2C(C#N)=C3NC(=O)c4c(sc5c4CCCCC5)N3C3=C2C(=O)CC(C)(C)C3)cc1 (stereo not given) | 3% | ? | -1% | -24% | 2 | -1% | 5 | 1% | -20%
O=c1c2ccccc2nc(/C=C/c2cccnc2)n1CCc1ccccc1 | ? | 52µM* | -4%[57.1 µM] | 10%[57.1 µM] | -2 | 0% | 2 | -25% | 45µM*
COC(=O)C1(C)NC(c2ccc(Cl)cc2)C2C(=O)N(c3ccccc3)C(=O)C21 (stereo not given) | 1% | 2% | -2% | 17% | -7 | -4%[11.5 µM] | · | · | ·
CCc1cc(C(=O)Nc2sc(Cc3ccccc3)cc2C(N)=O)cs1 | · | · | · | · | 1 | · | · | · | ·
Cc1[nH]nc2c1C(c1ccc(F)cc1)C(C#N)=C(N)O2 (stereo not given) | 2% | 4% | 1%[57.1 µM] | -1%[57.1 µM] | -7 | 1% | · | · | ·
CCOC(=O)c1ccccc1NC(=O)CSc1c(C(C)C)cnc2c1c(=O)n(C)c(=O)n2C | · | · | · | · | 6 | · | · | · | ·
Cc1cc(NC(=O)CCC(=O)N(c2ccccc2F)C(C(=O)NC2CCCC2)c2ccccc2)no1 (stereo not given) | -11% | ? | 2% | -6% | 0 | -2% | -5 | 3% | 25µM*
CC(=O)Nc1ccc(OC(F)(F)C(F)F)c(NC(C)=O)c1 | -1% | 10% | 6%[57.1 µM] | 19% | -1 | 2% | · | · | ·
CCC1C/C(=C\c2cccnc2)C(=O)/C(=C/c2cccnc2)C1 (stereo not given) | 5% | 52µM* | -5% | ? | -11 | 1% | -16 | -8% | 32µM*
SMILES | GLS inhibitor | mIDH1 inhibitor | TrxR1 substrate | TrxR1 inh | LDHA inh | PKM2 act | IDH1 autofl | IDH1 WT | IDH1 R132H conf
Cn1c2ccccc2c(=O)c2c(=O)n(C3CCCCC3)c(-c3ccco3)nc21 | 11% | 26µM* | -9% | -6% | -17 | 4% | -11 | 24% | 22µM*
Nc1nc(SCc2ccccc2)c2[nH]cnc2n1 | -2% | -12% | -4% | 4% | -8 | · | · | · | ·
Cn1c2cc(Br)sc2c2cnn(Cc3ccccc3F)c(=O)c21 | · | · | · | · | -3 | · | · | · | ·
COc1ccc(Br)cc1CN(C)C(=O)c1ccccc1SCC(=O)N1CCCC1 | 8% | 46µM* | 5%[57.1 µM] | 15%[57.1 µM] | -3 | · | -2 | 9% | 35µM*
O=C(Nc1ccc(S(=O)(=O)N2CCOCC2)cc1)c1ccc2c(c1)S(=O)(=O)c1ccccc1C2=O | 5% | ? | -5% | 12%[57.1 µM] | -13 | 1% | 3 | 5% | 4µM*
COc1cc(OC)c(NC(=O)c2cnn(-c3ccccc3)c2-n2cccc2)cc1Cl | -17% | 40µM* | 9% | 9% | -9 | · | -8 | -2% | 7.1µM*
Brc1ccc(C2Nc3cccc4cccc(c34)N2)cc1 | -1% | 20% | -9% | ? | 2 | · | · | · | ·
CC1(c2ccccc2)NC(=O)N(NC(=O)c2n[nH]c(=O)c3ccccc23)C1=O (stereo not given) | · | · | · | · | -4 | · | · | · | ·

High-throughput results as filed in PubChem BioAssay.
